# Unmarked numbers belong to inactive results. A call without a number means that no potency is given here. Activity calls are given as the source filed them. Unless noted, the call rests on the fitted dose curve; in most records, active means well fitted curve in the direction sought with a large enough effect in the repeat runs; inconclusive means weak or mixed curves; inactive means no such curve, though single readings can be large; an effect the other way counts as inactive or inconclusive.
# Assays:
# [1] = qHTS assay for small molecule agonists of the p53 signaling pathway (AID 651631; calls by dose curve; further: nearly all actives have a fitted effect of over 15% in size)
# Method in brief: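 Readout was fluorescence from the LiveBLAzer FRET substrate, applied for 2 h at room temperature after 16 h compound exposure at 37 °C. Cells were the p53RE-bla HCT-116 line, with beta-lactamase driven by p53 response elements.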
# [2] = qHTS assay for small molecules that induce genotoxicity in human embryonic kidney cells expressing luciferase-tagged ATAD5 (AID 651632); further: nearly all actives have a fitted effect of over 15% in size
# Method in brief: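 Reporter cells (HEK293T) express luciferase-tagged ATAD5, a protein that accumulates after DNA damage. Treat 16 hr at 37C/5% CO2, add Amplite, wait 30 min at RT, and read luminescence.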
# [3] = qHTS assay for small molecule agonists of the p53 signaling pathway - cell viability (AID 651633; calls by dose curve; further: series mostly up to about 83 µM; nearly all actives have a fitted effect of over 30% in size)
# Method in brief: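 Viability counter-read: CellTiter-Glo luminescence (30 min, room temperature) in the same p53RE-bla plates. These plates had been exposed to compounds for 16 h at 37 C.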
# [4] = qHTS assay for small molecules that induce genotoxicity in human embryonic kidney cells expressing luciferase-tagged ATAD5 - cell viability (AID 651634; calls by dose curve; further: nearly all actives have a fitted effect of over 25% in size)
# Method in brief: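 Seeding of 2,000 HEK293T ATAD5-luciferase cells per well preceded pin-tool compound transfer. Plates sat 15.5 hr at 37C under 5% CO2, then fluorescence was read after 30 min with CellTiter-Fluor.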
# [5] = qHTS assay for small molecule disruptors of the mitochondrial membrane potential - cell viability (AID 720634; calls by dose curve;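 further: human HepG2 liver cancer cells; series mostly up to about 83 µM; nearly all actives have a fitted effect of over 20% in size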)
# Method in brief: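 Measuring cytotoxicity alongside mitochondrial potential, the screen quantified ATP by luminescence in HepG2 cells after 1 hr compound incubation and a 30 min room-temperature CellTiter-Glo step.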
# [6] = qHTS assay for small molecule disruptors of the mitochondrial membrane potential (AID 720635)
# Method in brief: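 Mitochondrial membrane potential tracked with Mito-MPS dye, red aggregates (ex 540/em 590 nm) against green monomers (ex 490/em 535 nm). Compound treatment 1 hr at 37C, dye 30 min in HepG2.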
# [7] = qHTS assay to test for compound auto fluorescence at 590 nm (red) in HepG2 cells (AID 720674)
# Method in brief: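 Red autofluorescence (Ex/Em 540/590 nm, Rose Bengal sodium equivalents) was measured in HepG2 cells, 2,000 per well in MEM plus 10% FBS, plated overnight at 37 C. Readings were taken 1 hr after adding 23 nL compound or DMSO, at 37 C and 5% CO2.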
# [8] = qHTS assay to test for compound auto fluorescence at 535 nm (green) in HepG2 cells (AID 720675)
# [9] = qHTS assay to test for compound auto fluorescence at 460 nm (blue) in HEK293 cells (AID 720678)
# Method in brief: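 Measured: blue fluorescence (Ex 405/Em 460 nm) of compound-treated HEK293 cells, incubated overnight at 37C with 5% CO2 and scaled to triamterene equivalents.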
# [10] = qHTS assay to test for compound auto fluorescence at 590 nm (red) in HEK293 cells (AID 720679)
# Method in brief: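 Using HEK293 cells at 2,000 per well, the screen added 23 nL of each compound after cell attachment and incubated overnight (37C, 5% CO2). The plate reader then captured red-label fluorescence, Ex/Em 540/590nm.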
# [11] = qHTS assay to test for compound auto fluorescence at 535 nm (green) in HEK293 cells (AID 720680)
# [12] = qHTS assay to test for compound auto fluorescence at 460 nm (blue) in HEK293 cell free culture (AID 720681)
# Method in brief: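 Blue fluorescence (Ex 405/Em 460 nm, triamterene-equivalent) was read immediately after pin transfer of compound or DMSO into medium (DMEM, 10% FBS) without cells.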
# [13] = qHTS assay to test for compound auto fluorescence at 535 nm (green) in HEK293 cell free culture (AID 720682)
# Method in brief: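 Compounds were pin-transferred into cell-free DMEM with 10% FBS, and green fluorescence was read at excitation 485 nm and emission 535 nm. Intensities were expressed as fluorescein-equivalent values.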
# [14] = qHTS assay to test for compound auto fluorescence at 590 nm (red) in HEK293 cell free culture (AID 720683)
# Method in brief: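 Red-channel autofluorescence of compounds in culture medium (DMEM, 10% FBS), no cells, measured at 540/590 nm. Rose Bengal sodium is the reference fluorophore for equivalence.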
# [15] = qHTS assay to test for compound auto fluorescence at 590 nm (red) in HepG2 cell free culture (AID 720684)
# Method in brief: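 Plate contents were MEM with 10% FBS plus test compound or DMSO, no cells. Fluorescence was recorded with 540 nm excitation and 590 nm emission.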
# [16] = qHTS assay to test for compound auto fluorescence at 460 nm (blue) in HepG2 cell free culture (AID 720685)
# Method in brief: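 Compound (23 nL) or DMSO pinned into cell-free MEM with 10% FBS; blue fluorescence read at 405/460 nm excitation/emission, expressed as auto-fluorescence equivalency to triamterene.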
# [17] = qHTS assay to test for compound auto fluorescence at 535 nm (green) in HepG2 cell free culture (AID 720686)
# [18] = qHTS assay to test for compound auto fluorescence at 460 nm (blue) in HepG2 cells (AID 720687)
# Method in brief: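 Blue-channel autofluorescence (Ex/Em 405/460 nm, triamterene-equivalent) was measured after 1 hr compound exposure at 37 C, 5% CO2. Cells were HepG2, plated overnight at 37 C in MEM plus 10% FBS.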
# [19] = target: Glucocorticoid receptor (Homo sapiens) (UniProt P04150); assay: qHTS assay to identify small molecule agonists of the glucocorticoid receptor (GR) signaling pathway (AID 720691; active means well fitted activation curve with a large enough effect in the signal ratio in the repeat runs, not every such curve was filed as active; inconclusive means weak or mixed curves, or effect the other way; inactive means no such curve, though single readings can be large or run the other way; the % refers to the signal ratio)
# Chain of Glucocorticoid receptor (Homo sapiens) (P04150 whole entry, looked up): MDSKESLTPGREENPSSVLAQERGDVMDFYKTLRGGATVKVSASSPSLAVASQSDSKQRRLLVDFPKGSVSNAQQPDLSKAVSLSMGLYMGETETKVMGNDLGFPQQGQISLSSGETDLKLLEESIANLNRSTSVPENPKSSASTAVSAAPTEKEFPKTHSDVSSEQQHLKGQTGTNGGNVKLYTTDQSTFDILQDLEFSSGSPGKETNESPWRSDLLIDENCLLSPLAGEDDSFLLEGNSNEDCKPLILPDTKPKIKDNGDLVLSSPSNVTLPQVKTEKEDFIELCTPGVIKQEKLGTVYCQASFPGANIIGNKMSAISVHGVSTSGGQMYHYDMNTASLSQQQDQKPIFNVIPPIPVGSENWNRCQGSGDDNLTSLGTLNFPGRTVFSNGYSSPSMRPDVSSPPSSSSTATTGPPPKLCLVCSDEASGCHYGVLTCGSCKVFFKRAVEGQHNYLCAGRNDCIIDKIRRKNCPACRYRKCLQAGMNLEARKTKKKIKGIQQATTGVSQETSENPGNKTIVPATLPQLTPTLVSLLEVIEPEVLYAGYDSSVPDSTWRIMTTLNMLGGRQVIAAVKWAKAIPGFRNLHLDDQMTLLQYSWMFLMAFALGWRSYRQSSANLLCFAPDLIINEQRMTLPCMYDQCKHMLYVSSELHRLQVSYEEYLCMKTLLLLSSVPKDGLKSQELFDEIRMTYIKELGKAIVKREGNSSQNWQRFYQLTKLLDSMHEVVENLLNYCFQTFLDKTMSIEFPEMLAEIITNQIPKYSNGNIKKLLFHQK
# Method in brief: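 Reporter read-out: fluorescence intensity following 2 h room-temperature LiveBLAzer B/G FRET substrate loading. Prior step: GR-bla HeLa cells held 4 h, then treated 18 h at 37 C.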
# [20] = qHTS assay to identify small molecule antagonists of the glucocorticoid receptor (GR) signaling pathway - cell viability counter screen (AID 720693); further: nearly all actives have a fitted effect of over 55% in size
# [21] = qHTS assay for identifying genotoxic compounds that show differential cytotoxicity against isogenic chicken DT40 cell lines with known DNA damage response pathways - wild type cell line (AID 743012); further: nearly all actives have a fitted effect of over 60% in size
# Method in brief: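 Using parental DT40 (300 cells/well), compounds delivered in DMSO incubate 40 h at 37 C/5% CO2. CellTiter-Glo reagent then stands 30 min at room temperature, and luminescence gives cell viability.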
# [22] = qHTS assay for identifying genotoxic compounds that show differential cytotoxicity against isogenic chicken DT40 cell lines with known DNA damage response pathways - Rev3 mutant cell line (AID 743014); further: nearly all actives have a fitted effect of over 55% in size
# [23] = qHTS assay for identifying genotoxic compounds that show differential cytotoxicity against isogenic chicken DT40 cell lines with known DNA damage response pathways - Rad54/Ku70 mutant cell line (AID 743015); further: nearly all actives have a fitted effect of over 60% in size
# [24] = qHTS assay to identify small molecule antagonists of the androgen receptor (AR) signaling pathway - cell viability counter screen (AID 743033; further: nearly all actives have a fitted effect of over 45% in size)
# [25] = qHTS assay to identify small molecule antagonists of the androgen receptor (AR) signaling pathway using the MDA cell line - cell viability counter screen (AID 743041; further: nearly all actives have a fitted effect of over 45% in size)
# Method in brief: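 R1881-driven MDA-kb2 AR-luc cells, 3,000/well, were dosed with library compounds for 16 h; cell health came from CellTiter-Fluor fluorescence in the reporter wells.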
# [26] = qHTS assay to identify small molecule antagonists of the thyroid receptor (TR) signaling pathway - cell viability counter screen (AID 743064); further: nearly all actives have a fitted effect of over 50% in size
# Method in brief: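 In-well cytotoxicity read by CellTiter-Fluor (30 min, 37 C) following 23.5 h exposure of GH3 cells bearing a TRE-luciferase sensor. Compounds were added alongside 1 nM (final) T3 to drive TR transactivation.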
# [27] = qHTS assay to identify small molecule antagonists of the thyroid receptor (TR) signaling pathway (AID 743065); further: series mostly up to about 70 µM; nearly all actives have a fitted effect of over 55% in size
# Method in brief: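 Antagonism measured as loss of luciferase signal in GH3 cells stably carrying a TRE-luciferase reporter, co-treated with compound and T3 (1 nM final) for 23.5 h at 37 C. Viability was read in the same well by CellTiter-Fluor.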
# [28] = test system: thyroid hormone receptor (rat, GH3 cells); assay: qHTS assay to identify small molecule agonists of the thyroid receptor (TR) signaling pathway (AID 743066; calls by dose curve)
# [29] = qHTS assay to identify small molecule antagonists of the estrogen receptor alpha (ER-alpha) signaling pathway - cell viability counter screen (AID 743074; calls by dose curve;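 further: HEK293 cells carrying ER-alpha-UAS-bla reporter stimulated with 17beta-estradiol; nearly all actives have a fitted effect of over 45% in size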)
# [30] = target: Estrogen receptor (Homo sapiens) (UniProt P03372); assay: qHTS assay to identify small molecule agonists of the estrogen receptor alpha (ER-alpha) signaling pathway (AID 743075; calls by dose curve;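 further: HEK293 GripTite cells with ER-alpha and UAS-driven beta-lactamase reporter; potency means the concentration at half of the fitted maximal effect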)
# Chain of Estrogen receptor (Homo sapiens) (P03372 whole entry, looked up): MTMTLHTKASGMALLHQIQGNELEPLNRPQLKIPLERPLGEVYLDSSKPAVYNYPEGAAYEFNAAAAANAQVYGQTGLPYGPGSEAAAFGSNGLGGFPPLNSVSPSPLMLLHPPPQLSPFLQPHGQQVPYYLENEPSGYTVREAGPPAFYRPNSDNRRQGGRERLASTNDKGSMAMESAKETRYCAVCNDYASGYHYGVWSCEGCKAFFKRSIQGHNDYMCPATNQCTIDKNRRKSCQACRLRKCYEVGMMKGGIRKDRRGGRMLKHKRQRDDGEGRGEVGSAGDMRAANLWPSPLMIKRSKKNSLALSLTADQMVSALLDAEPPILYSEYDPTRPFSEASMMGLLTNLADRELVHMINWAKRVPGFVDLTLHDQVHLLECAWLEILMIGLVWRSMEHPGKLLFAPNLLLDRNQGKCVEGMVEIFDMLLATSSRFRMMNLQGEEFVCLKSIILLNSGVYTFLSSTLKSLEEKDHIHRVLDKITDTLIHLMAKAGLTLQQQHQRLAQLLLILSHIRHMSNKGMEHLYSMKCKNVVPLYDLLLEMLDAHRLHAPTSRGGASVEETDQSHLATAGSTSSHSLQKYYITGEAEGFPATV
# [31] = target: Estrogen receptor (Homo sapiens) (UniProt P03372); assay: qHTS assay to identify small molecule agonists of the estrogen receptor alpha (ER-alpha) signaling pathway using the BG1 cell line (AID 743079); further: potency means the concentration at half of the fitted maximal effect; nearly all actives have a fitted effect of over 20% in size
# [32] = qHTS assay to identify small molecule antagonists of the estrogen receptor alpha (ER-alpha) signaling pathway using the BG1 cell line (AID 743080; calls by dose curve;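 further: BG1 cells stimulated with 17beta-estradiol alongside compound; series mostly up to about 70 µM; nearly all actives have a fitted effect of over 25% in size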)
# Method in brief: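 Quantitative HTS on the Tox21 10K library: BG1 cells with endogenous ER-alpha and ERE-luciferase reporter, 17beta-estradiol stimulation, 21.5 h compound exposure, luminescence endpoint with parallel fluorescence cytotoxicity counter-read.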
# [33] = qHTS assay to identify small molecule antagonists of the estrogen receptor alpha (ER-alpha) signaling pathway using the BG1 cell line - cell viability counter screen (AID 743081);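 further: compound given together with 17beta-estradiol as the ER stimulus; series mostly up to about 70 µM; nearly all actives have a fitted effect of over 45% in size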
# Aromatase (Homo sapiens) = Aromatase (Homo sapiens) (UniProt P11511); assay: qHTS assay to identify aromatase inhibitors (AID 743083); further: series mostly up to about 70 µM; nearly all actives have a fitted effect of over 55% in size
# Chain of Aromatase (Homo sapiens) (P11511 whole entry, looked up): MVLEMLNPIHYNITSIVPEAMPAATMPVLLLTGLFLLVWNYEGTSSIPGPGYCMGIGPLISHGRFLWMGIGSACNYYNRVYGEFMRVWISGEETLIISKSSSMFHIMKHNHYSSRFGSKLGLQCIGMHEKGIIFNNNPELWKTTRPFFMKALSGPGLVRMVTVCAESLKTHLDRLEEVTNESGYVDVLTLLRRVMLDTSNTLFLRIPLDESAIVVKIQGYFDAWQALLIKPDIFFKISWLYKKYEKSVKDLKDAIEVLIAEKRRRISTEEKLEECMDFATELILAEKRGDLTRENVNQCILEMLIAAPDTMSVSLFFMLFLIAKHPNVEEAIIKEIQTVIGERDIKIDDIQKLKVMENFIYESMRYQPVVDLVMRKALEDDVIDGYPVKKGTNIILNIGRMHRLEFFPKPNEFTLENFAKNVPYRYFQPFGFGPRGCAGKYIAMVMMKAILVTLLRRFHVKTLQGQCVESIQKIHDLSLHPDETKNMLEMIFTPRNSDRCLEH
# [34] = qHTS assay to identify aromatase inhibitors - cell viability counter screen (AID 743084)
# [35] = qHTS assay to identify small molecule that activate the aryl hydrocarbon receptor (AhR) signaling pathway - cell viability counter screen (AID 743086)
# Method in brief: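 Cytotoxicity counter screen: CellTiter-Fluor signal (30 min, 37 C) in 4000 HepG2 cells/well carrying the DRE-luciferase reporter, following 24 h compound exposure at 37 C.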
# [36] = target: Peroxisome proliferator-activated receptor gamma (Homo sapiens) (UniProt P37231); assay: qHTS assay to identify small molecule agonists of the peroxisome proliferator-activated receptor gamma (PPARg) signaling pathway (AID 743094; active means well fitted activation curve with a large enough effect in the signal ratio in the repeat runs, not every such curve was filed as active; inconclusive means weak or mixed curves, or effect the other way; inactive means no such curve, though single readings can be large or run the other way; the % refers to the signal ratio)
# Chain of Peroxisome proliferator-activated receptor gamma (Homo sapiens) (P37231 whole entry, looked up): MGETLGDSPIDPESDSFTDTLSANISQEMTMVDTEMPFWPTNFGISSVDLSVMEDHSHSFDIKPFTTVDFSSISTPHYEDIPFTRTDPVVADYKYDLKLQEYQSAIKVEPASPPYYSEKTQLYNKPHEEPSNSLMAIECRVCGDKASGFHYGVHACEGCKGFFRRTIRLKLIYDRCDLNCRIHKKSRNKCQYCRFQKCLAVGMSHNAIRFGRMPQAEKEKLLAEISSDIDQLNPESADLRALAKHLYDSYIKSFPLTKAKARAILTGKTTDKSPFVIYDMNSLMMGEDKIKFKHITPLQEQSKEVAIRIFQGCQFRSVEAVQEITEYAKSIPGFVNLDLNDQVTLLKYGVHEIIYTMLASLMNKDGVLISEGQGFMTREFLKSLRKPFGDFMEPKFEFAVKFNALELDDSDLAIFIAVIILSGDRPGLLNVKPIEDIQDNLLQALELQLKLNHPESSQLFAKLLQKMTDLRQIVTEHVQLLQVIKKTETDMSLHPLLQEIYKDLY
# Method in brief: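 Following 5 h plating at 37C, PPARg-bla HEK293H cells receive compound or DMSO for 17 h; fluorescence intensity is recorded after LiveBLAzer B/G loading for 1 h at room temperature.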
# [37] = qHTS assay to identify small molecule phospholipidosis (PLD) inducers (AID 1259344; active means well fitted curve in the direction sought with a large enough effect; inconclusive means small, poorly fitted or top-dose-only effect, or another doubt; inactive means no such curve, though single readings can be large; an effect the other way counts as inactive or inconclusive)
# Method in brief: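 Fluorescent phospholipid staining (LipidTOX Red) measured by automated microscopy in fixed HepG2 cells after 24 h treatment; nuclei counterstained with Hoechst 33342; amiodarone as reference inducer.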
# [38] = target: Nuclear receptor subfamily 1 group I member 2 (Rattus norvegicus) (UniProt Q9R1A7); assay: Rat pregnane X receptor (rPXR) activation by small molecules, qHTS assay (AID 1346983); conditions: rPXR luciferase reporter cells, One-Glo luminescence, 24 h; max activation: stronger effect = higher value; further: nearly all actives have a fitted effect of over 20% in size
# Chain of Nuclear receptor subfamily 1 group I member 2 (Rattus norvegicus) (Q9R1A7 whole entry, looked up): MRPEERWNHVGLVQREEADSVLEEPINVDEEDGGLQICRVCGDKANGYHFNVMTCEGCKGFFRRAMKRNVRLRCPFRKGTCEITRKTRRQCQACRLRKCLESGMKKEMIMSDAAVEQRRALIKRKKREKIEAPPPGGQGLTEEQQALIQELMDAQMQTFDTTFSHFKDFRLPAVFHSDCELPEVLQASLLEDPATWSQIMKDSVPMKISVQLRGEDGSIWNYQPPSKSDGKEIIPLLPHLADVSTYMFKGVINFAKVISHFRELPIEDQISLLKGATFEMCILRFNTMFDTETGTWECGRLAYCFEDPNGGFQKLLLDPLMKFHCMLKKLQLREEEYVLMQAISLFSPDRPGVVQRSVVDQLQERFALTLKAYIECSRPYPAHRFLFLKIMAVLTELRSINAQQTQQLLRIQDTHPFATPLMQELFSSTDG
# Method in brief: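 Luminescent readout (One-Glo luciferase, 30 min room temperature) followed 24 hr compound treatment at 37 C of rPXR cells plated 2,000 per well and preincubated 5hr; qHTS format with compounds delivered in DMSO.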
# [39] = target: Nuclear receptor subfamily 1 group I member 2 (Homo sapiens) (UniProt O75469); assay: CYP3A4 induction through human pregnane X receptor (PXR) by small molecules, qHTS assay (AID 1346984); further: nearly all actives have a fitted effect of over 40% in size
# Method in brief: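 qHTS, concentration-response format: HepG2 DPX-2 line, PXR/CYP3A4-luc. Exposure 24 h, 37C. Substrate Luciferin-IPA 3uM final, 3 h. Detection One-Glo, 30 min RT.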
# [40] = target: Nuclear receptor subfamily 1 group I member 2 (Homo sapiens) (UniProt O75469); assay: Human pregnane X receptor (PXR) activation by small molecules, qHTS assay (AID 1346985); further: nearly all actives have a fitted effect of over 40% in size
# Method in brief: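 DPX-2 cells (HepG2 co-transfected with a PXR response element and a CYP3A4-promoter luciferase construct) were seeded at 2,000 per well, rested 5 hr at 37C, then exposed to DMSO-dissolved compounds for 24 hr. Activation was read as luciferase luminescence.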
compound,measurement,setting,value
C[C@]12CC[C@H]3[C@@H](CCC4=C(O)C(=O)CC[C@@H]43)[C@@H]1CC[C@@H]2OC(=O)CCC1CCCC1,Potency,[1],inactive
same,Potency,[2],inactive
same,Potency,[3],inactive
same,Potency,[4],inactive
same,Potency,[5],inactive
same,Potency,[6],inactive
same,outcome,[7],inactive
same,Potency,[8],inactive
same,Potency,[9],inactive
same,outcome,[10],inactive
same,Potency,[11],inactive
same,Potency,[12],inactive
same,Potency,[13],inactive
same,outcome,[14],inactive
same,outcome,[15],inactive
same,Potency,[16],inactive
same,Potency,[17],inactive
same,Potency,[18],inactive
same,Potency,[19],inactive
same,Potency,[20],inactive
same,Potency,[21],inactive
same,Potency,[22],inactive
same,Potency,[23],inactive
same,Potency,[24],inactive
same,Potency,[25],inactive
same,Potency,[26],inactive
same,Potency,[27],inactive
same,Potency,[28],inactive
same,Potency,[29],inactive
same,Potency,[30],952 nM [inconclusive] (active)
same,Potency,[31],119 nM (active)
same,Potency,[32],inactive
same,Potency,[33],inactive
same,Potency,Aromatase (Homo sapiens),inactive
same,Potency,[34],inactive
same,Potency,[35],inactive
same,Potency,[36],inactive
same,Potency,[37],inactive
same,max activation,[38],-2.22%
same,Potency,[39],inactive
same,Potency,[40],inactive

# Source: PubChem BioAssay (Tox21)
